Measurements from PubChem BioAssay (EPA / NIEHS).
Active and inactive are the calls of the source. The calls were made as follows: active = hit-call score of the fitted dose curve at least 0.9, where 1 is the maximum; inactive = score below 0.9.

Tests used:
[1] = ATG_NFI_CIS: Attagene CIS-FACTORIAL HepG2 Assay for human Nuclear Factor I (NFI) (AID 2282989); conditions: HepG2 cis-regulatory reporter, NFI response element transcription; actives raise or lower the signal
Summary of the method: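 Reporter transcription driven by endogenous transcription factors in HepG2 cells; 24 h treatment. Quantitation by labelled RT-PCR fragments on capillary electrophoresis, gain- or loss-of-signal relative to DMSO.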

[2] = target: Myc proto-oncogene protein (Homo sapiens) (UniProt P01106); assay: ATG_Myc_CIS: Attagene CIS-FACTORIAL HepG2 Assay for human Myelocytomatosis (Myc) Proto-Oncogene Transcription Factor (AID 2282990); conditions: HepG2, Attagene cis-reporter transcription factor activity; actives raise or lower the signal
Summary of the method: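 Fluorescence intensity of reporter-specific cDNA fragments, separated by capillary electrophoresis, gives the signal. Transfected HepG2 cells carrying cis-promoter reporter constructs are incubated with compound for 24 h; DMSO serves as baseline.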

[3] = ATG_NF_kB_CIS: Attagene CIS-FACTORIAL HepG2 Assay for human Nuclear Factor Kappa B (NF-kB) (AID 2282991); conditions: HepG2 Attagene cis-factorial NF-kB reporter mRNA; actives raise or lower the signal
Summary of the method: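 HepG2 cells transfected with cis-promoter-driven reporter units, so endogenous transcription factor activity is measured. Reporter mRNA quantified 24 h after dosing by RT-PCR and capillary electrophoresis, with bidirectional fitting against DMSO.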

[4] = ATG_NRF2_ARE_CIS: Attagene CIS-FACTORIAL HepG2 Assay for human Nuclear Factor Erythroid 2 Related Factor 2 (NFR2) response to Antioxidant Response Elements (ARE) (AID 2282992); conditions: HepG2 Attagene ARE/NRF2 reporter, transcription factor activity; actives raise or lower the signal;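 as to AC50: reporter mRNA level measured by RT-PCR and capillary electrophoresis fluorescence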
Summary of the method: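 Cis-factorial assay: transfected HepG2 reporter library, 24 h dosing, mRNA readout via RT-PCR/CE; DMSO-referenced bidirectional analysis.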

[5] = target: Cellular tumor antigen p53 (Homo sapiens) (UniProt P04637); assay: ATG_p53_CIS: Attagene CIS-FACTORIAL HepG2 Assay for human p53 Transcription Factor (AID 2282994); conditions: HepG2 p53 cis-element reporter, Attagene mRNA; actives raise or lower the signal
Summary of the method: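 Using HepG2 hepatoma cells carrying cis-acting multiplexed reporters, mRNA induction is detected after a 24 h exposure. Gain- and loss-of-signal responses are fitted relative to DMSO-treated cells.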

[6] = ATG_Oct_MLP_CIS: Attagene CIS-FACTORIAL HepG2 Assay for human Octamer-Binding Transcription Factor (Oct) (AID 2282993); conditions: HepG2 Attagene cis-factorial Oct reporter, mRNA; actives raise or lower the signal
Summary of the method: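 Transfected HepG2 cells, 24 h treatment. Reporter mRNA quantified by RT-PCR–capillary electrophoresis; bidirectional fitting against DMSO.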

[7] = BSK_3C_TissueFactor: BioMAP Diversity Plus: 3C Assay for Tissue Factor Biomarker Activity (AID 2282997); conditions: BioMAP 3C HUVEC, tissue factor biomarker readout; actives raise or lower the signal
Summary of the method: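 HUVEC were treated 24 h, then surface tissue factor measured by ELISA and fitted bidirectionally against DMSO. Parallel SRB total-protein staining assessed overt cytotoxicity at the same time point.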

[8] = BSK_3C_uPAR: BioMAP Diversity Plus: 3C Assay for Urokinase-type plasminogen activator receptor (uPAR) Biomarker Activity (AID 2282998); conditions: BioMAP 3C HUVEC, uPAR biomarker ELISA; actives raise or lower the signal
Summary of the method: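 Readout: ELISA for surface uPAR. System: human umbilical vein endothelial primary cells, 24 h after chemical exposure. Analysis: bidirectional fit, DMSO baseline.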

[9] = BSK_3C_VCAM1: BioMAP Diversity Plus: 3C Assay for Vascular cell adhesion molecule 1 (VCAM1) Biomarker Activity (AID 2282999); conditions: BioMAP 3C HUVEC, VCAM1 ELISA, cytokine-stimulated; actives raise or lower the signal
Summary of the method: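 Human umbilical vein endothelial cells (3C system), biomarker read by ELISA 24 h after dosing; bidirectional fit against DMSO baseline. Cytotoxicity tracked by SRB total-protein staining in parallel cultures at biomarker time.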

[10] = BSK_4H_Eotaxin3: BioMAP Diversity Plus: 4H Assay for Eotaxin 3 Biomarker Activity (AID 2283000); conditions: primary human endothelial cells (HUVEC); actives raise or lower the signal
Summary of the method: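 Eotaxin-3 (CCL26) levels were measured by ELISA in HUVEC primary cultures 24 h post-dosing. Gain or loss of signal was fitted in both directions, with DMSO serving as baseline and negative control.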

Measured: AC50

Chain of Myc proto-oncogene protein (Homo sapiens) (P01106 whole entry, looked up, the tested form may be a part): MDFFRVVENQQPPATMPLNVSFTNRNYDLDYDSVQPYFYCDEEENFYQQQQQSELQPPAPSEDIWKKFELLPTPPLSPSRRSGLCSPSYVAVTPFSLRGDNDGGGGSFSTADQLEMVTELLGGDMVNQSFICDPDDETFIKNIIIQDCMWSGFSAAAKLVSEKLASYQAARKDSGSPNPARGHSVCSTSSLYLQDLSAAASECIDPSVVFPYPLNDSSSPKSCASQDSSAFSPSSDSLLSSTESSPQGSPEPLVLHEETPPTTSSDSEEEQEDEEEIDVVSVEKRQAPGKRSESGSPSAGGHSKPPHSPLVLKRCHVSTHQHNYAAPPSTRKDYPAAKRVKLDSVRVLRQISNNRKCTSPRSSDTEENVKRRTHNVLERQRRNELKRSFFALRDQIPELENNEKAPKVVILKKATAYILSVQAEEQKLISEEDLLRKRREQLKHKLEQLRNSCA
Chain of Cellular tumor antigen p53 (Homo sapiens) (P04637 whole entry, looked up): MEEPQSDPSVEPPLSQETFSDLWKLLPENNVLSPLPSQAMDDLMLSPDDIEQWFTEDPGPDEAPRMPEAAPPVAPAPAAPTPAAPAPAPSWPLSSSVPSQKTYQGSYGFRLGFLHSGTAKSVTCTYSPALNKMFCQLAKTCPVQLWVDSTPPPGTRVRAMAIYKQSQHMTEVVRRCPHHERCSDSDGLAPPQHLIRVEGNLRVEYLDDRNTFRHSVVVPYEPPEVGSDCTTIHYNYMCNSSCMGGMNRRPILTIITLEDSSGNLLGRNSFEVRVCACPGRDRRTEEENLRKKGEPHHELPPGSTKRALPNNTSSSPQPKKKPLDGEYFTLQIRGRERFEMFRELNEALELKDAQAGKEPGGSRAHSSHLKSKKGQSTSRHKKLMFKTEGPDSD

CCCOC(=O)CCCCC(=O)OCCC
inactive: [1] | [2] | [3] | [4] | [5]

C=C(C)C(=O)OCCOc1ccccc1
inactive: [1] | [2] | [6]
active: [4] 67.1 µM

S=C(NC1CCCCC1)NC1CCCCC1
inactive: [1] | [2] | [3] | [4] | [7] | [8] | [9] | [10]

C[Si](C)(C)O[Si](O)(O)O
inactive: [1] | [2] | [4] | [6]

CCOC(=O)c1ccc(N(C)C)cc1
inactive: [1] | [2] | [4] | [6]

c1cc(C(c2ccc(OCC3CO3)cc2)C(c2ccc(OCC3CO3)cc2)c2ccc(OCC3CO3)cc2)ccc1OCC1CO1 (stereo unspecified)
inactive: [2]
active: [1] 22 µM | [4] 21.1 µM | [6] 25.6 µM

Cc1ccc(N)c([N+](=O)[O-])c1
inactive: [1] | [2] | [4]

COC(=O)c1ccccc1OC
inactive: [1] | [2] | [4] | [6]

CCCCC(CC)CCC(CC(C)C)OS(=O)(=O)O (stereo unspecified)
active: [4] 100 µM
inactive: [1] | [2] | [6]

OCCNCc1ccccc1
inactive: [1] | [2] | [4] | [6] | [5]

CC(C)(C)c1ccc(-c2ccc(C(C)(C)C)cc2)cc1
inactive: [1] | [2] | [4] | [6]

COCC(C)N (stereo unspecified)
inactive: [1] | [2] | [3] | [4] | [5]

O=C(Nc1ccccc1)c1ccccc1O
inactive: [1] | [2] | [4]
active: [6] 48.3 µM

C=C(C)[C@H]1CC=C(C)CC1
inactive: [1] | [2] | [4] | [6] | [5]

NC(=O)OCC(COC(N)=O)c1ccccc1
inactive: [1] | [2] | [3] | [4] | [5]

Cc1cc(C)c(C)c(C)c1
inactive: [1] | [2] | [4] | [6]

O=C(O)CCCCCCCCCC(=O)O
inactive: [1] | [2] | [4] | [6] | [5]

Cc1ccc(N/N=c2\c(=O)cc/c(=N/Nc3ccc(S(=O)(=O)O)cc3)c2=O)c(C)c1
inactive: [1] | [2] | [4] | [6]

O=CN1CCCCC1
inactive: [1] | [2] | [4] | [6]

COc1c2ccoc2cc2oc(=O)ccc12
inactive: [1] | [2] | [4] | [6] | [5]

CC(C)(C)c1ccc(N)cc1
inactive: [1] | [2] | [4] | [6]

O=C1CCCC1
inactive: [1] | [2] | [3] | [4] | [5]

C#CC1(O)CC[C@H]2[C@@H]3CCC4=CCCC[C@@H]4[C@H]3CC[C@@]21C (stereo partly specified)
inactive: [1] | [2] | [3]
active: [4] 22 µM | [7] 8.34 µM | [8] 9.84 µM | [9] 10.4 µM | [10] 11.1 µM

CC(=O)OCC(=O)[C@@]12N=C(C)O[C@@H]1C[C@H]1[C@@H]3CCC4=CC(=O)C=C[C@]4(C)[C@H]3[C@@H](O)C[C@@]12C
inactive: [1] | [2] | [3] | [4] | [5]

CCCCCCCC[N+](C)(CCCCCCCC)CCCCCCCC
active: [4] 1.59 µM
inactive: [1] | [2]

COCCOCCOCCOCCOC
inactive: [1] | [2] | [4] | [6] | [5]

N=c1ccn2c(n1)O[C@H]1[C@H](O)[C@@H](CO)O[C@H]12
inactive: [1] | [2] | [3] | [4] | [5]

O=C(Cl)c1cc(C(=O)Cl)cc(C(=O)Cl)c1
active: [4] 158 µM | [7] 12.2 µM | [8] 10.2 µM | [9] 12.7 µM | [10] 25.8 µM
inactive: [1] | [2] | [3] | [5]

CCCCCCCCCCCCCCCCCC#N
inactive: [1] | [2] | [3] | [4] | [5]

C=C1[C@H]2CC[C@@H]3[C@H]2C(C)(C)CCC[C@]13C
inactive: [1] | [2] | [4] | [6] | [5]

CNC(=S)NN
inactive: [1] | [2] | [4] | [6] | [5]

O=C(O)Cc1c(Cl)ccc(Cl)c1Cl
inactive: [1] | [2] | [4] | [6] | [5]

CC(CC=O)c1ccccc1 (stereo unspecified)
active: [4] 121 µM
inactive: [1] | [2] | [5]

CCCCCc1ccc(Cl)cc1
inactive: [1] | [2] | [6] | [5]
active: [4] 120 µM

O=C(c1ccccc1)c1ccc(O)c(O)c1O
active: [4] 61.6 µM
inactive: [1] | [2] | [5]

CCOC(=O)Cc1cccc2ccccc12
inactive: [1] | [2] | [4] | [5]

COc1ccc([C@@H]2CC(=O)c3c(O)cc(O[C@@H]4O[C@H](CO[C@@H]5O[C@@H](C)[C@H](O)[C@@H](O)[C@H]5O)[C@@H](O)[C@H](O)[C@H]4O)cc3O2)cc1OC
inactive: [1] | [2] | [4] | [6] | [5]
